Test in all cases: NCI-60 one-dose screen, 48 h (100 = growth as untreated, 0 = no growth, -100 = all killed)
In test [1] the test system is NCI-H23 lung. As to conditions: 10 µM unless noted.
Test [2] relates to HOP-62 NSCLC. As to conditions: 10 µM unless noted.
Test [3] concerns NCI-H460 lung. The following applies: 10 µM unless noted.
For test [4], the system named is A549/ATCC NSCLC. The following applies: 10 µM unless noted.
Test [5] deals with K-562 leukemia. The following applies: 10 µM unless noted.
The test system of test [6] is RXF 393 renal. As to conditions: 10 µM unless noted.
Test [7] relates to SF-295 CNS. As to conditions: 10 µM unless noted.
Test [8] deals with UACC-257 melanoma. As to conditions: 10 µM unless noted.
Test [9] deals with LOX IMVI melanoma. As to conditions: 10 µM unless noted.
In test [10] the test system is SK-MEL-28 melanoma. As to conditions: 10 µM unless noted.
Test [11] has as its system SK-MEL-2 melanoma. The following applies: 10 µM unless noted.
The subject of test [12] is UO-31 renal. As to conditions: 10 µM unless noted.
Test [13] concerns TK-10 renal. As to conditions: 10 µM unless noted.
The subject of test [14] is A498 renal. As to conditions: 10 µM unless noted.
For test [15], the system named is HL-60(TB) leukemia. The following applies: 10 µM unless noted.
Test [16] deals with SR leukemia. As to conditions: 10 µM.
Test [17] deals with OVCAR-4 ovarian. As to conditions: 10 µM unless noted.
Test [18] has as its system BT-549 breast. The following applies: 10 µM.
The test system of test [19] is HCC-2998 colon. As to conditions: 10 µM unless noted.
The test system of test [20] is U251 CNS. As to conditions: 10 µM unless noted.

This is part of a sample that, as a whole, favours compounds with a hit. Of some 83,000 tested, about 20% had one in any assay.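 Testing used 96-well plates and a 48-hour single-concentration exposure. Example: -40 means 40% of the starting cells died.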 A number with no mark means an inactive call. Active and inactive are the calls of the source. The calls were made as follows: active = growth percent below 10; inactive = the rest.

Consider `N#CC1c2ccccc2C=CN1C(=O)c1ccc(N(CCCl)CCCl)cc1` (stereo not drawn), for which the growth is 89.3% in test [1]; 91.1% in [2]; 111% in [3]; 79% in [4]; 65.8% in test [5]; 89.7% in test [6]. Besides, the growth in test [7] was 90.6%; in [8] it was 81.5%; in test [9], 90.4%; in test [10], 94.6%; in test [11], 104%; in test [12], 71%. Moreover, the growth in [13] is 107%; in test [14] it was 106%; in [15] it was 65.9%; in [16], 86.6%; in [17], 96.7%; in test [18], 89.8%. Moreover, in [19], the growth is 101%.

In the case of `CC(=O)O[C@H]1CCC2(C)C(=CCC3C2CCC2(C)/C(=N/OC(=O)c4ccc(N(CCCl)CCCl)cc4)CCC32)C1` (stereo partly drawn), the growth in [1] was 45.8%; in test [2] it was -60.8% (active); in test [3], 21%; in [4] it was 2.05% (active); in [5] it was 5% (active); in test [6] it was 44.1%. For the same compound, the growth was 63.5% in [7]; 97.2% in test [8]; -27.2% (active) in test [20]; 5.24% (active) in [9]; 81.8% in [10]; 99.2% in test [11]. In addition, the growth in test [12] was -11.9% (active); in test [13], 79.8%; in test [14], 57%; in test [15], 17.5%; in [16] it was -24.9% (active); in [18], 51.4%. The growth in [19] was 80.3%.

`COc1cc(N(CCCl)CCCl)ccc1C=Nc1ccccc1C(=O)O`: the growth is 101% in test [1]; 110% in [2]; 81.1% in [3]; 92.6% in test [4]; 95% in test [5]; 102% in [6]. The growth in test [7] was 98%; in [8] it was 91%; in test [20] it was 95.8%; in [9], 101%; in [10], 94.3%; in test [11] it was 113%. Moreover, the growth in test [12] was 78.5%; in test [13] it was 124%; in test [14], 66.3%; in [15], 94.8%; in [16], 84.1%; in test [17], 104%. Besides, the growth in [18] is 106%; in [19], 88.2%.

These data come from PubChem BioAssay (NCI).
